{"source": "PubChem BioAssay (NCI)", "note": "The panel holds about 83,000 compounds, 20% with a hit somewhere; the sample as a whole holds those more often.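 Percent growth is the endpoint: 0 to 100 indicates growth inhibition (40 means 60% inhibition), 0 means no net growth, and negative values indicate cell death.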 A number with no mark means an inactive call. Calls of active or inactive are those of the source.", "data": [{"test_system": "OVCAR-3 ovarian", "test": "NCI-60 one-dose screen, 48 h (100 = growth as untreated, 0 = no growth, -100 = all killed)", "settings": "10 µM unless noted", "experimental": "Growth inhibition of the OVCAR-3 human tumor cell line is measured as a screen for anti-cancer activity. Cells are grown in 96 well plates and exposed to the test compound for 48 hours. Compounds are tested at a single concentration, which is 10^-5 M for most compounds. The reported endpoint is percent growth (GI% or GIPRCNT), where numbers from 0 - 100% represent growth inhibition, and numbers from -100% - 0 represent cell death. For example, a value of 40 represents 60% growth inhibition. A value of 0 means no net growth occurred over the course of the experiment. A value of -40 indicates 40% of cells at the beginning of the experiment died by the end of the experiment. A value of -100 means all cells are dead at the end of the experiment.\nNCI-60 Human Tumor Cell Lines Screen was performed using the standard one-dose NCI protocol, which is described in more detail at https://dtp.cancer.gov/discovery_development/nci-60/default.htm.\nCompounds with GIPRCNT values below 10 were considered active. Activity score was based on GIPRCNT using the following formula: […]\nScore is 0 for GIPRCNT values of 100 or above, 50 for GIPRCNT values of 0, and 100 for GIPRCNT values of -100.", "values": [{"smiles": "Cc1ccc(Sc2oc(-c3ccc(C)cc3)nc2[P+](c2ccccc2)(c2ccccc2)c2ccccc2)cc1", "growth": "-3.45% (active)"}, {"smiles": "CCOC(=O)CSc1ncnc2c1c(-c1ccccc1)c(-c1ccccc1)n2-c1ccc(C)cc1", "growth": "66.4%"}, {"smiles": "Cc1oc(-c2ccc(Cl)cc2)nc1/C=C/C(=O)c1ccccc1", "growth": "97.5%"}, {"smiles": "COc1ccc(/C=C2\\COc3ccc(O)cc3C2=O)c(OC)c1OC", "growth": "57.2%"}, {"smiles": "O=C(O)c1ccc(-n2cc(/C=N/Nc3ccc(F)cc3)c(-c3cc4ccccc4oc3=O)n2)cc1", "growth": "82.4%"}, {"smiles": "c1ccc(C2=NN[C@H](c3cn(-c4ccccc4)nc3-c3ccccc3)C2)cc1", "growth": "2.11% (active)"}, {"smiles": "CCCCCC(=O)OCC(=O)O[C@@H]1C[C@]2(C(C)C)O[C@@]1(C)[C@@H]1CC[C@@H](C)[C@H]1[C@@H]2OC(=O)/C=C/c1ccccc1", "growth": "52.9%"}, {"smiles": "O=C(CI)NC1Oc2ccccc2-c2oc(=O)c(-c3ccccc3)cc21", "note": "(stereo not given)", "growth": "-95.1% (active)"}, {"smiles": "Cn1cc(-c2nc(-c3c[nH]c4ccncc34)cs2)c2ccccc21", "growth": "85.8%"}, {"smiles": "COc1ccc(C(=O)Nc2ncc(Cc3cccc(Cl)c3)s2)cc1OC", "growth": "7.51% (active)"}, {"smiles": "C=C(C)[C@@H]1CC[C@]2(C(=O)NCCNCCN)CC[C@]3(C)[C@H](CC[C@@H]4[C@@]5(C)C/C(=C/c6ccncc6)C(=O)C(C)(C)[C@@H]5CC[C@]43C)[C@@H]12", "growth": "97.9%"}, {"smiles": "COc1cc(-c2cc(-c3ccc(N(C)C)cc3)nc(N3CCC(O)CC3)c2C#N)cc(OC)c1OC", "growth": "-14.6% (active)"}, {"smiles": "N#CC1C=CN(CC(N)=O)c2ccc3cccnc3c21", "note": "(stereo not given)", "growth": "109%"}, {"smiles": "CCOC(=O)c1cn2ncnc(Oc3ccc(NC(=O)NC4CCCCC4)c(Cl)c3)c2c1C", "growth": "109%"}, {"smiles": "CCCCCCCCCCCCCCCC(N)c1ccccc1", "note": "(stereo not given)", "growth": "-70.2% (active)"}, {"smiles": "O=S(=O)(Nc1cc(Br)c(O)c2ccccc12)c1ccc(F)cc1", "growth": "-0.424% (active)"}, {"smiles": "CCOC(=O)c1c(NC(=O)c2ccc(C(C)C)cc2)sc2c(CN(C)C)c(O)ccc12", "growth": "96.1%"}, {"smiles": "Cn1c(=O)c2[nH]c(N/N=C/c3ccccc3Br)nc2n(C)c1=O", "growth": "119%"}, {"smiles": "C=CCc1c2c(c(OC)c3ccoc13)C(=O)/C(=C/c1ccccc1OC)O2", "growth": "40.6%"}, {"smiles": "CC1(C)CC2=C3C=C[C@@H]4[C@@]5(C)CCC(=O)C(C)(C)[C@@H]5CC[C@@]4(C)[C@]3(C)CC[C@@]2(C(=O)O)CC1=O", "growth": "60.1%"}, {"smiles": "C#CCOc1ccc2ncnc(Nc3ccc(NC(=O)CCl)cc3)c2c1", "growth": "-38.6% (active)"}, {"smiles": "O=C(Nc1ncc(Cc2ccc(Cl)c(C(F)(F)F)c2)s1)c1ccc2nnsc2c1", "growth": "58.5%"}, {"smiles": "CO[C@H]1/C=C(/C)CCC[C@H](C)[C@H](O)[C@@H](C)C(=O)C(C)(C)[C@@H](O)CC(=O)O[C@@H]1/C(C)=C/c1csc(C)n1", "growth": "-49.9% (active)"}, {"smiles": "CC12CCC3c4ccccc4CCC3(CO1)C2", "note": "(stereo not given)", "growth": "115%"}, {"smiles": "N=C(N)c1ccc(-c2ccc(-c3cc(Cl)cc(Cl)c3)o2)o1", "growth": "-87.9% (active)"}, {"smiles": "CC1(C)CCC(S(=O)(=O)c2ccc3c(c2)/C(=N\\O)c2cc(S(=O)(=O)N4CCC(O)(c5cccc(C(F)(F)F)c5)CC4)ccc2-3)CC1", "growth": "-98.3% (active)"}, {"smiles": "O=Cc1ccc([N+](=O)[O-])s1", "growth": "105%"}, {"smiles": "CC(=O)Cc1nsc(NC(=O)c2cc(-c3cc(Cl)cc(Cl)c3)oc2C)n1", "growth": "106%"}, {"smiles": "N#Cc1nc(-c2ccccc2)oc1S(=O)(=O)N1CCOCC1", "growth": "15%"}, {"smiles": "O=C(Cn1c2c(c3ccccc31)CCCC2)Nc1ccc(-c2nc3ccccc3s2)cc1", "growth": "110%"}, {"smiles": "COC(C(=O)[C@@H](O)[C@@H](C)O)[C@@H]1Cc2cc3cc(O[C@H]4C[C@@H](O[C@H]5C[C@@H](O)[C@H](O)C(C)O5)[C@H](O)C(C)O4)c(C)c(O)c3c(O)c2C(=O)[C@H]1O[C@H]1C[C@@H](O[C@H]2C[C@@H](O[C@H]3C[C@@H](O)[C@H](OC)C(C)O3)[C@@H](O)C(C)O2)[C@H](O)C(C)O1", "note": "(stereo not given in full)", "growth": "5.62% (active)"}, {"smiles": "CCN(CC)c1nc(SCc2ccccc2Cl)ncc1C", "growth": "109%"}, {"smiles": "O=C(Nc1cccnc1Nc1ccc(F)cc1)c1cn(Cc2cccc(Oc3ccccc3)c2)nn1", "growth": "71.9%"}, {"smiles": "CC(C)CCC[C@@H](C)[C@H]1CC[C@H]2[C@@H]3CC=C4C[C@@H](C(C(=O)O)C(=O)O)CC[C@]4(C)[C@H]3CC[C@]12C", "growth": "-73.5% (active)"}, {"smiles": "Cn1ccc2c3c(ccc21)CC3=O", "growth": "117%"}, {"smiles": "CC1=NN(c2nc(SCC(=O)Nc3nc4ccc(C)cc4s3)nc(-c3ccccc3)c2C#N)C(=O)C1", "growth": "108%"}, {"smiles": "CCOC(=O)C1=C(NC)OCC1=O", "growth": "109%"}, {"smiles": "CCS/C(Nc1ccccc1)=C(\\C#N)C(=O)N/N=C/c1ccc(Cl)cc1Cl", "growth": "1.46% (active)"}, {"smiles": "CCOC(=O)Cn1c(O)c(N=Nc2ccc(S(N)(=O)=O)cc2)c2cc(Br)ccc21", "growth": "84.9%"}, {"smiles": "C=C(C)[C@@H]1CC[C@]2(C(=O)O)CC[C@]3(C)[C@H](CC[C@@H]4[C@@]5(C)C[C@@H](Cc6cn(CCO[C@@H]7O[C@H](COC(C)=O)[C@H](OC(C)=O)[C@H](OC(C)=O)[C@H]7OC(C)=O)nn6)[C@H](O)C(C)(C)[C@@H]5CC[C@]43C)[C@@H]12", "growth": "67%"}]}]}
